Data published in the supplement of paper PMC10849652.
Targets with a hit are over-represented here; the source holds about 7,900 in all. About 0.6% of all pairs of compound and target were hits.

Key:
Assay in all cases: log2 fold change, soluble protein after heating vs DMSO (PISA); higher = thermal stabilisation; K562 cells, 10 uM, 30 min; active = over 0.2 and 3.5 SD of the protein, either way, in both replicates (recomputed)
[1] = compound: C#Cc1cccc(Nc2ncnc3cc(OCCOC)c(OCCOC)cc23)c1 [erlotinib]
Summary of the method: (§1)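 Aliquots of K562 cells (2×10^6 cells/mL) treated with 10 μM compound for 30 min were heated for 3 min over 48°C-58°C. After pooling and extraction in PBS with 0.5% NP-40 at 4°C, soluble protein from a 21,000xg, 90 min spin was quantified by TMTpro 16plex LC-MS/MS with channel sums equalised. Thermal stability is expressed against control samples, from duplicates, as a log2 fold change.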

[2] = compound: C/C(=N\NC(=O)C1=CC(=CC=C1)S(=O)(=O)N2CCOCC2)/C3=C(C=CC(=C3)Cl)O
Summary of the method: as §1

[3] = compound: C1=CC(=C(C=C1Cl)C2=NC3=NC=CN=C3C(=N2)NC4=CC=NC=C4)F
Summary of the method: as §1

[4] = compound: C1=CC(=CC=C1C2=NC3=C(N2)C=C(C=C3)C(=O)N)OC4=CC=C(C=C4)Cl
Summary of the method: as §1

[5] = compound: C1=CC2=C(C=CC(=C2)/C=C\3/C(=O)NC(=NCC4=CC=CS4)S3)N=C1
Summary of the method: as §1

[6] = compound: C1=CC2=NC=CN=C2C=C1/C=C/3\C(=O)NC(=O)S3
Summary of the method: as §1

[7] = compound: C1=CC=C(C=C1)C2=NC(=C(N2)C3=CC=NC=C3)C4=CC(=C(C=C4)Cl)O
Summary of the method: as §1

[8] = compound: C1=CC=C2C(=C1)C3=NNC4=CC=CC(=C43)C2=O
Summary of the method: as §1

[9] = compound: C1CCN(C1)C(=O)NC2=CC=CC(=C2)NC3=NC=C(C(=N3)NCCC4=CN=CN4)Br
Summary of the method: as §1

[10] = compound: C1CN(CCC1(CC2=CC=C(C=C2)Cl)N)C3=NC=NC4=C3C=CN4
Summary of the method: as §1

[11] = compound: C1COCCN1CCN2C3=CC=CC=C3N=C2NC(=O)C4=CC(=CC=C4)[N+](=O)[O-] [IRAK-1-4 Inhibitor I]
Summary of the method: as §1

[12] = compound: C=CC(=O)N1CCC[C@@H](n2nc(-c3ccc(Oc4ccccc4)cc3)c3c(N)ncnc32)C1 [ibrutinib]
Summary of the method: as §1

[13] = compound: CC(=O)c1cnc2ccc(-c3cc(Cl)c(O)c(Cl)c3)nc2c1N[C@H]1CC[C@H](CN(C)C)CC1
Summary of the method: as §1

[14] = compound: CC(C)(C)Cn1c(N)nc2ccc(-c3[nH]c(C(C)(C)C)nc3-c3ccc(F)cc3)nc21 [ralimetinib]
Summary of the method: as §1

[15] = compound: CC(C)(O)CC(=O)NCCn1ccc2ncnc(Nc3ccc(Oc4cccc(C(F)(F)F)c4)c(Cl)c3)c21
Summary of the method: as §1

[16] = compound: CC(C)C1=C2N=C(C=C(N2N=C1)NCC3=CC=CC=C3)NCCCCCCN
Summary of the method: as §1

[17] = compound: CC(C)C[C@@H](C=O)NC(=O)[C@H](CC(C)C)NC(=O)[C@H](CC(C)C)NC(=O)OCc1ccccc1
Summary of the method: as §1

[18] = compound: CC(C)N(C[C@H]1O[C@@H](n2cnc3c(N)ncnc32)[C@H](O)[C@@H]1O)[C@H]1C[C@@H](CCc2nc3cc(C(C)(C)C)ccc3[nH]2)C1 [pinometostat]
Summary of the method: as §1

[19] = compound: CC1=C(C(CC(=O)N1)C2=CC=C(C=C2)C(F)(F)F)C(=O)NC3=C(C=C4C(=C3)C=NN4)F
Summary of the method: as §1

[20] = compound: CC1=C(C2=C(C=C1)C(=O)C3=CC=CC=C3N2CCCN)C
Summary of the method: as §1

Measured: log2 fold change

AGO1 (UniProt Q9UL18)
inactive: [1] 0.031 | [2] -0.061 | [3] 0.05 | [4] -0.091 | [5] 0.032 | [6] 0.005 | [7] 0.01 | [8] -0.08 | [9] -0.008 | [10] 0.046 | [11] 0.02 | [12] 0.05 | [13] 0.019 | [14] -0.023 | [15] -0.001 | [16] -0.01 | [17] 0.07 | [18] 0.061 | [19] 0.144 | [20] 0.076

ATG4B isoform 2 (UniProt Q9Y4P1)
inactive: [1] -0.008 | [2] 0.078 | [3] 0.017 | [4] 0.178 | [5] 0.118 | [6] 0.089 | [7] 0.143 | [8] -0.046 | [9] -0.087 | [10] -0.033 | [11] 0.127 | [12] -0.038 | [13] -0.102 | [14] 0.134 | [15] -0.194 | [16] -0.299 | [17] -0.137 | [18] -0.013 | [19] -0.031 | [20] 0.114

ACO2 (UniProt Q99798)
UniProt Q99798, sequence (Q99798 whole entry, looked up): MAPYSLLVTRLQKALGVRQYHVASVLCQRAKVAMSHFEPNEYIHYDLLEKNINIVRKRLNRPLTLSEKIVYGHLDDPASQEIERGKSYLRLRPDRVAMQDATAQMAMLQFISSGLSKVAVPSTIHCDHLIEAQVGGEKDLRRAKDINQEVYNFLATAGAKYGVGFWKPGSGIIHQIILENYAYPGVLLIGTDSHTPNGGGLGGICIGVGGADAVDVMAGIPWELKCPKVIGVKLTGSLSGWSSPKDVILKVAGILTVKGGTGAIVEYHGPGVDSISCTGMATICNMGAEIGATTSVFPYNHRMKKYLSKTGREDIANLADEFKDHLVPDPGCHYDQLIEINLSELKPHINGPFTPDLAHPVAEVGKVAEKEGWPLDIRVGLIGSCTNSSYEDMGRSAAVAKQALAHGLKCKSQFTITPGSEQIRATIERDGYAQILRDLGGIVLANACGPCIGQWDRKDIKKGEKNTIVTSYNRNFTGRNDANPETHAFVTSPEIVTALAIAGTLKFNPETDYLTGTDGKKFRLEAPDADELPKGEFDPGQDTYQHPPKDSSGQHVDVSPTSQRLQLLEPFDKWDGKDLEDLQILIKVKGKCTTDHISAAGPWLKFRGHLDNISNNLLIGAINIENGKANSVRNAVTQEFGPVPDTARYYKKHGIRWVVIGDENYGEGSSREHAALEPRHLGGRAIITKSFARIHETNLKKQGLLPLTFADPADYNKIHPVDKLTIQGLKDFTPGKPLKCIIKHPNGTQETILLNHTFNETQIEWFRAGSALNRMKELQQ
inactive: [1] 0.049 | [2] 0.008 | [3] 0.105 | [4] -0.014 | [5] 0.077 | [7] 0.036 | [8] 0.009 | [9] 0.018 | [10] 0.015 | [11] 0.023 | [12] 0.025 | [13] -0.016 | [14] -0.019 | [15] -0.068 | [16] -0.058 | [17] -0.022 | [18] -0.033 | [19] -0.049 | [20] 0.076
active: [6] -0.244

AMD1 (UniProt P17707)
UniProt P17707, sequence (P17707 whole entry, looked up): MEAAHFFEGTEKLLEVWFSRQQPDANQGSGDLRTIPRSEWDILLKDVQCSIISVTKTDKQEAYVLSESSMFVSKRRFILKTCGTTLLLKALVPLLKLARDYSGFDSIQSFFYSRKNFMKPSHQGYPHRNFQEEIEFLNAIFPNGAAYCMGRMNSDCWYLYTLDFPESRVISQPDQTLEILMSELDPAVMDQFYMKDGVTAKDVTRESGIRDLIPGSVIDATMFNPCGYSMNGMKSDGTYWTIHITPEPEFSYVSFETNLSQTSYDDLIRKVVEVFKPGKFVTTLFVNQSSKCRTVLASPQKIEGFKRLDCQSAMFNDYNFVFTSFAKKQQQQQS
inactive: [1] 0.078 | [2] -0.004 | [3] 0.039 | [4] 0.094 | [5] 0.091 | [6] -0.002 | [7] 0.127 | [8] 0.035 | [9] -0.224 | [10] 0.025 | [11] -0.018 | [12] -0.043 | [13] -0.086 | [15] -0.031 | [16] -0.073 | [17] 0.276 | [18] -0.025 | [19] 0.04 | [20] 0.051
active: [14] -0.307

ABHD16A (UniProt O95870)
UniProt O95870, sequence (O95870 whole entry, looked up): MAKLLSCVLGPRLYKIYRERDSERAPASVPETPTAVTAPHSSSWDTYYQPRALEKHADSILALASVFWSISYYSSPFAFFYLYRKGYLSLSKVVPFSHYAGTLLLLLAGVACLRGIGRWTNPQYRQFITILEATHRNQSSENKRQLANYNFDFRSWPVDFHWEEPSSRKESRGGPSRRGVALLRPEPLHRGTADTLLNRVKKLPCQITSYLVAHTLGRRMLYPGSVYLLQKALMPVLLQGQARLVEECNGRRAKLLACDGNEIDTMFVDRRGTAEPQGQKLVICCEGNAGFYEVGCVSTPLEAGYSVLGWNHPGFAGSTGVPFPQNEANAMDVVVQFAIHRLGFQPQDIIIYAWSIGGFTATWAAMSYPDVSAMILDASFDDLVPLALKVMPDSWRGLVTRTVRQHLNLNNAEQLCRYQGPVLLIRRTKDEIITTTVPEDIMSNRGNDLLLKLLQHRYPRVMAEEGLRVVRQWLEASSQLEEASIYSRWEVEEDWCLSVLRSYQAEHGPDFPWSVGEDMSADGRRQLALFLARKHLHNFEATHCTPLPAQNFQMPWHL
active: [15] 0.361 | [16] 0.656
inactive: [1] -0.036 | [2] 0.02 | [3] -0.048 | [4] 0.161 | [5] 0.208 | [6] -0.094 | [7] 0.036 | [8] 0.009 | [9] -0.005 | [10] 0.023 | [11] -0.039 | [12] 0.043 | [13] -0.026 | [14] 0.047 | [17] 0.064 | [18] -0.009 | [19] -0.064 | [20] 0.012

ATG9A (UniProt Q7Z3C6)
UniProt Q7Z3C6, sequence (Q7Z3C6 whole entry, looked up): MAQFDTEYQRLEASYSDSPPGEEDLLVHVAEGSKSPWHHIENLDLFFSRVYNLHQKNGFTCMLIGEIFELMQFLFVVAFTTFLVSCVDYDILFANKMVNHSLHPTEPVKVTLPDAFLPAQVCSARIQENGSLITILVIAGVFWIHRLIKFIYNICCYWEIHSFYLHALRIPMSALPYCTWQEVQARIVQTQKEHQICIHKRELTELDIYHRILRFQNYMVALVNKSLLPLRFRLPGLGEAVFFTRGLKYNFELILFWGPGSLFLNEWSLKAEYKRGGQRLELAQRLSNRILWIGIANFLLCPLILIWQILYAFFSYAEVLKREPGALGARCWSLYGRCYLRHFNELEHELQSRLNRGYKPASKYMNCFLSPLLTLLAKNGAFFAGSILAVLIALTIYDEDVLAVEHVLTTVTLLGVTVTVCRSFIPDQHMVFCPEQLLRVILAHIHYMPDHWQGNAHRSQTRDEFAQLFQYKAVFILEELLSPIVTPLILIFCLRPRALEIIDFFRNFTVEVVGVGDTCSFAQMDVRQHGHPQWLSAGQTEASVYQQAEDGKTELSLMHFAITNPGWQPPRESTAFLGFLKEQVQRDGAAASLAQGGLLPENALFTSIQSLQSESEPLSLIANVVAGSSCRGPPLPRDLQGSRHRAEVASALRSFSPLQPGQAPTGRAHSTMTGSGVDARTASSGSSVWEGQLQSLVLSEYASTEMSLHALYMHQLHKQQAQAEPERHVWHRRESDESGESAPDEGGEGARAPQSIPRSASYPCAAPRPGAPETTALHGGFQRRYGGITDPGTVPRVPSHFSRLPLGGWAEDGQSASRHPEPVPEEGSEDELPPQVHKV
inactive: [1] 0.044 | [2] 0.03 | [3] 0.057 | [4] -0.003 | [5] 0.047 | [6] 0.021 | [7] 0.045 | [8] -0.005 | [9] -0.026 | [10] -0.023 | [11] 0 | [12] 0.081 | [13] -0.091 | [14] -0.023 | [15] -0.056 | [16] -0.176 | [17] 0.06 | [18] 0.015 | [19] -0.003 | [20] 0.038

ATP6V0A1 isoform 3 (UniProt Q93050)
UniProt Q93050, sequence (Q93050 whole entry, looked up): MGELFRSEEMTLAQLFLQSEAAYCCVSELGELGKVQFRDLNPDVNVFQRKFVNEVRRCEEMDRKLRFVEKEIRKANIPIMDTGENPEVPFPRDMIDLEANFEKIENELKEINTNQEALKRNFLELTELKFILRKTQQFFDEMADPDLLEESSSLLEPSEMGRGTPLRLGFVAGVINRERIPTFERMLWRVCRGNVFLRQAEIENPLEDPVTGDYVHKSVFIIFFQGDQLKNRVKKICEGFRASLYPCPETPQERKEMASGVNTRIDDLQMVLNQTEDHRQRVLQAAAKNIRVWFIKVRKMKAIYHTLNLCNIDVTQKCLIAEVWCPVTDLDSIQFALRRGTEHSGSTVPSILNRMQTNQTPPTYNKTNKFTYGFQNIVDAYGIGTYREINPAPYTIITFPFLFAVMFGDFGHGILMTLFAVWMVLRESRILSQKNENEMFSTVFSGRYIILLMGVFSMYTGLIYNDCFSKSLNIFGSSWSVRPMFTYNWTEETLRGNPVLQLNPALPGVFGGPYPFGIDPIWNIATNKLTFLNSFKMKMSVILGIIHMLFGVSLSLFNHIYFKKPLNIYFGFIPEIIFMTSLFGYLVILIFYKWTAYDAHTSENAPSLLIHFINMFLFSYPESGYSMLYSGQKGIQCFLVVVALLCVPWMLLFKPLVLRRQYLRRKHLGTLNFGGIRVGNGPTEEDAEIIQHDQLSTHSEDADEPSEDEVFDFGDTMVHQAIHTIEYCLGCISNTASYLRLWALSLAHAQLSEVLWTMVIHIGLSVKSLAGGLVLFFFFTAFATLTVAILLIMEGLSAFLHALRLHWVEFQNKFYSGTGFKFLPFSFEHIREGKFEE
active: [16] -0.463
inactive: [1] -0.086 | [2] -0.041 | [3] -0.176 | [4] 0.061 | [5] 0 | [6] -0.008 | [7] -0.232 | [8] 0.052 | [9] -0.066 | [10] -0.195 | [11] -0.068 | [12] 0 | [13] -0.033 | [14] 0.087 | [15] 0.019 | [17] 0.125 | [18] 0.198 | [19] 0.067 | [20] 0.011

ATP9B (UniProt O43861)
active: [1] 0.406
inactive: [2] 0.099 | [3] 0.01 | [4] -0.132 | [5] -0.029 | [6] -0.045 | [7] 0.033 | [8] -0.038 | [9] 0.027 | [10] -0.064 | [11] 0.061 | [12] -0.068 | [13] -0.034 | [14] -0.077 | [15] -0.054 | [16] -0.071 | [17] -0.024 | [18] -0.064 | [19] -0.004 | [20] 0.003

ACSL1 (UniProt P33121)
UniProt P33121, sequence (P33121 whole entry, looked up): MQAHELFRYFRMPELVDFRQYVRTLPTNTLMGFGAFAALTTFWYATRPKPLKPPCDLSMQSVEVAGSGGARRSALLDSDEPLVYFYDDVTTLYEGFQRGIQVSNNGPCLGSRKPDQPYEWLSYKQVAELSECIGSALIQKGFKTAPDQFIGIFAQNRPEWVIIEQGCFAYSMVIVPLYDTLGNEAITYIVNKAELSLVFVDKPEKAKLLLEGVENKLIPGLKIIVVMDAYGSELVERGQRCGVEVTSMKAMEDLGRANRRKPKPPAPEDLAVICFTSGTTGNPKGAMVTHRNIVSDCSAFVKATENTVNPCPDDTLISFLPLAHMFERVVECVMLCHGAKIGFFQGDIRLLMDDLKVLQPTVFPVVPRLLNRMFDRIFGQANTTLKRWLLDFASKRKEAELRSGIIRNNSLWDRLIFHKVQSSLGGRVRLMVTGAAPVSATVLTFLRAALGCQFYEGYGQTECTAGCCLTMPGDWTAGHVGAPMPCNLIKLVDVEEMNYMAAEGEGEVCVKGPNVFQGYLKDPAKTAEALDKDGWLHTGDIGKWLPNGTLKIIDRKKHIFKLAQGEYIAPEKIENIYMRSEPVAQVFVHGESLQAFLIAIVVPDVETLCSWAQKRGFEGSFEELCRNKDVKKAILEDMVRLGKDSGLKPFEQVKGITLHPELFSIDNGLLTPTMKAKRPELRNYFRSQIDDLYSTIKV
inactive: [1] -0.015 | [2] 0.067 | [3] 0.017 | [4] 0.03 | [5] 0.005 | [6] 0.018 | [7] 0.057 | [8] 0.016 | [9] -0.021 | [10] 0.002 | [11] -0.004 | [12] 0.017 | [13] -0.037 | [14] -0.018 | [15] 0.01 | [17] -0.057 | [18] 0.008 | [19] 0.058 | [20] 0.03
active: [16] -0.243

ATP6V1F isoform 2 (UniProt Q16864)
UniProt Q16864, sequence (Q16864 whole entry, looked up): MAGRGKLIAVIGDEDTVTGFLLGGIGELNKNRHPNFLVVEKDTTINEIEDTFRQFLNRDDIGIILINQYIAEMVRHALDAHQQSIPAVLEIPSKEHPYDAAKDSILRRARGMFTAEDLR
inactive: [1] -0.049 | [2] -0.017 | [3] 0.232 | [4] 0.077 | [5] 0.04 | [6] 0.189 | [7] -0.017 | [8] -0.024 | [9] -0.066 | [10] -0.222 | [11] 0.053 | [12] -0.003 | [13] -0.189 | [14] -0.054 | [15] -0.132 | [16] -0.024 | [17] -0.059 | [18] -0.009 | [19] 0.039 | [20] 0.253

ATAD1 (UniProt Q8NBU5)
UniProt Q8NBU5, sequence (Q8NBU5 whole entry, looked up): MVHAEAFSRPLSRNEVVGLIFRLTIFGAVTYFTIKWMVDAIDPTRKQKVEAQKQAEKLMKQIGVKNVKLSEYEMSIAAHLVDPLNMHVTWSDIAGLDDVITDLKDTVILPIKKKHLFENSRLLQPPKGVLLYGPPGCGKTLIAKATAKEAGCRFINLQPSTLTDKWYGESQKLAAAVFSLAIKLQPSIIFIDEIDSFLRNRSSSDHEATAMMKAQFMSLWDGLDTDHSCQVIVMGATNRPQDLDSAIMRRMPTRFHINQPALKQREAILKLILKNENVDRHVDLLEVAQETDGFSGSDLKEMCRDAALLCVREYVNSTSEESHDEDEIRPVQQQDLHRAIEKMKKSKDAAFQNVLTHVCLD
inactive: [1] 0.037 | [2] 0.036 | [4] 0.021 | [5] 0.054 | [6] -0.022 | [7] 0.059 | [8] 0.123 | [9] 0 | [10] -0.006 | [11] -0.007 | [12] 0.011 | [13] -0.081 | [15] -0.083 | [16] -0.077 | [17] 0.038 | [18] 0.041 | [19] -0.083 | [20] 0.054
active: [3] 0.295 | [14] 0.238

BYSL (UniProt Q13895)
active: [20] -0.495
inactive: [1] -0.009 | [2] 0.014 | [3] -0.05 | [4] -0.006 | [5] -0.046 | [6] 0.027 | [7] -0.018 | [8] 0.075 | [9] -0.042 | [10] -0.289 | [11] -0.115 | [12] -0.054 | [13] 0.043 | [14] 0.051 | [15] -0.11 | [16] -0.109 | [17] 0.092 | [18] 0.118 | [19] -0.007

ARL3 (UniProt P36405)
inactive: [1] -0.009 | [2] 0.007 | [3] 0.033 | [4] -0.037 | [5] 0.046 | [6] 0.007 | [7] 0.019 | [8] -0.015 | [9] -0.026 | [10] 0.041 | [11] 0.049 | [12] -0.01 | [13] -0.033 | [14] -0.042 | [15] -0.034 | [16] 0.065 | [17] -0.057 | [18] -0.029 | [19] 0.002 | [20] 0.017

ACBD6 (UniProt Q9BR61)
active: [13] 0.477
inactive: [1] 0.056 | [2] -0.031 | [3] 0.134 | [4] 0.108 | [5] 0.007 | [6] 0.011 | [7] -0.078 | [8] 0.073 | [9] -0.186 | [10] -0.216 | [11] -0.072 | [12] 0.009 | [14] -0.169 | [15] -0.068 | [16] 0.173 | [17] 0.159 | [18] 0.008 | [19] 0.023 | [20] 0.074

ARHGAP1 (UniProt Q07960)
UniProt Q07960, sequence (Q07960 whole entry, looked up): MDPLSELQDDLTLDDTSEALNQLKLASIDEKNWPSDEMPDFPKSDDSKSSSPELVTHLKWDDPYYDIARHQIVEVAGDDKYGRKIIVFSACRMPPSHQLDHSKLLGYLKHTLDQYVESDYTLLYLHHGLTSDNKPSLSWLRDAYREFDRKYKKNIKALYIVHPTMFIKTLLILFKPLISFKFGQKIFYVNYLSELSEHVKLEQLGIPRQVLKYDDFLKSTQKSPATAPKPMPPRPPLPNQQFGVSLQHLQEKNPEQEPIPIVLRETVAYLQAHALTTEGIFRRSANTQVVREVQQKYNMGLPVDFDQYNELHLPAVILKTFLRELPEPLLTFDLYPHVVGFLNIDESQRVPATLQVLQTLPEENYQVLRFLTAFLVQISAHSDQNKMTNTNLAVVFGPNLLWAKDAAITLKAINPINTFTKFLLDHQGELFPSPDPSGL
inactive: [1] -0.039 | [2] 0.014 | [3] 0.025 | [4] 0.021 | [5] 0.038 | [6] 0.021 | [7] 0.021 | [8] -0.011 | [9] 0.002 | [10] 0.019 | [11] 0.025 | [12] -0.014 | [13] -0.049 | [14] -0.022 | [15] -0.014 | [16] 0.162 | [17] 0.023 | [18] 0 | [19] -0.011 | [20] -0.014

ATP1A4 (UniProt Q13733)
inactive: [1] -0.076 | [2] 0.033 | [3] 0.183 | [4] 0.046 | [5] -0.051 | [6] 0.063 | [7] -0.003 | [8] -0.112 | [9] -0.009 | [10] -0.015 | [11] 0.002 | [12] -0.013 | [13] 0.032 | [14] -0.025 | [15] -0.025 | [16] 0.121 | [17] -0.033 | [18] -0.017 | [19] 0.016 | [20] 0.03
